HIV RNase H inh-1: inhibitors of HIV-1 reverse transcriptase RNase H | 65,000 compounds, 1.9% hits | RT-RNase H RNA/DNA duplex cleavage, fluorescence | AID 565 | inhibition, % at 10 µM | P04585; in the data active = inhibition above about 50%
HIV RNase H inh-2: confirmation of HIV-1 reverse transcriptase RNase H inhibitors; AID 651; Recombinant RT RNase H, fluorescent RNA/DNA duplex cleavage; inhibition, % at 10 µM; shares compounds with HIV RNase H inh-1; 1,000 compounds, 39% hits; in the data active = inhibition above about 48%
Numbers stand for hits. The sample as a whole holds a higher share of hits than the screen did.

Screening CCOCCCn1c(=N)c(C(=O)Nc2cc(C)on2)cc2c(=O)n3ccccc3nc21 returned HIV RNase H inh-1 inactive.
For Cn1c(COc2ccccc2)nnc1SCCC(=O)Nc1ccccc1 the results were HIV RNase H inh-1 inactive.
CC(NC(=O)Nc1nnc(C(F)(F)F)s1)N1C(=O)C2C3C=CC(C3)C2C1=O (centres undefined) was read as HIV RNase H inh-1 inactive.
`O=c1cc(CSc2ccc(S(=O)(=O)N3CCCCC3)cn2)nc2sccn12` gave HIV RNase H inh-1 inactive.
Screening CC1CCN(C(=O)CSc2nncn2-c2ccccn2)CC1 returned HIV RNase H inh-1 76 and HIV RNase H inh-2 inactive.
Screening COc1cc2cc(C(c3nnnn3C3CCCCC3)N(C)C3CCCCC3)c(=O)[nH]c2cc1OC (centres undefined) returned HIV RNase H inh-1 inactive.
O=C(NCc1ccco1)c1cccc2ccccc12 was read as HIV RNase H inh-1 inactive.
Cc1csc(N(C)C(=O)CSc2nnc(COc3cccc4ccccc34)o2)n1 was read as HIV RNase H inh-1 inactive.
Screening O=C(CCn1ccc2ccccc21)Nc1ccc(N2CCOCC2)cc1 returned HIV RNase H inh-1 inactive.
Screening CCc1ccccc1NC(=O)CSc1nc2c(c(-c3ccco3)c1C#N)CCCC2 returned HIV RNase H inh-1 inactive.
`CCOC(=O)CSc1nc2c(c(=O)[nH]c(=O)n2C)n1CCc1ccccc1` gave HIV RNase H inh-1 inactive.
Screening O=C(COc1cc(Cl)ccc1Cl)Nc1nnc(CC(=O)N2CCOCC2)s1 returned HIV RNase H inh-1 80 and HIV RNase H inh-2 inactive.
`COCCCn1c(SCc2cc(=O)[nH]c3ccccc23)nnc1-c1ccco1` gave HIV RNase H inh-1 inactive.
For CCCCOC(=O)C(C)Nc1n[nH]c(=O)[nH]c1=O (centres undefined) the results were HIV RNase H inh-1 inactive.
`Cc1cc(C(=O)CSc2nnnn2-c2ccccc2)c(C)n1CC1CCCO1` (centres undefined) gave HIV RNase H inh-1 inactive.
CCCn1c(=O)n(C)c(=O)c2c3oc(=O)c(NC(=O)c4ccc(F)cc4)cc3[nH]c21 was read as HIV RNase H inh-1 inactive.
`CCCSc1nc2c(c(=O)[nH]c(=O)n2C)n1Cc1ccc(C)cc1` gave HIV RNase H inh-1 inactive.
O=C(CSc1nc2sc3c(c2c(=O)n1-c1ccccc1)CCCC3)NCc1ccco1 was read as HIV RNase H inh-1 62 and HIV RNase H inh-2 53.
Screening O=C(Cc1ccc(F)cc1)Nc1c2c(nn1-c1cccc(Cl)c1)CS(=O)C2 (centres undefined) returned HIV RNase H inh-1 inactive.
`OCn1ncn(-c2ccccc2)c1=S` gave HIV RNase H inh-1 inactive.
`Cc1ccccc1-n1c(Cn2c(=O)sc3ccccc32)nnc1SCC(=O)NCC1CCCO1` (centres undefined) gave HIV RNase H inh-1 inactive.
For Cc1nn(CCC#N)c2c1P(=S)(N1CCCC1)OC(c1ccc(F)cc1)=N2 (centres undefined) the results were HIV RNase H inh-1 91 and HIV RNase H inh-2 72.
For O=C(CSc1ncnc2sc3c(c12)CCCCC3)NCc1ccco1 the results were HIV RNase H inh-1 inactive.
Screening O=C(Nc1nnc(CC(=O)N2CCCC2)s1)c1cnccn1 returned HIV RNase H inh-1 inactive.
CC(C)(C)c1ccc(C(=O)Nc2nonc2-c2nc3ccccc3[nH]2)cc1 was read as HIV RNase H inh-1 60 and HIV RNase H inh-2 inconclusive.
Cc1cccc(S(=O)(=O)c2c(N)n(Cc3ccco3)c3nc4ccccc4nc23)c1 was read as HIV RNase H inh-1 inactive.
`Cc1[nH]c2ccccc2c1C(=O)CSc1nc2cc(S(=O)(=O)N3CCCCC3)ccc2o1` gave HIV RNase H inh-1 inactive.
CCOC(=O)N1CCN(C(=O)c2cn(CCOC)c(=O)c3c2c2ccccc2n3C)CC1 was read as HIV RNase H inh-1 inactive.
For CCOC(=O)c1cc2c(=O)n3cccc(C)c3nc2n(C)c1=N the results were HIV RNase H inh-1 inactive.
CCOc1cc(S(=O)(=O)NCCc2cccc(C)c2)c(OCC)cc1-n1cnnn1 was read as HIV RNase H inh-1 inactive.
COc1cccc(C(=O)OCC(=O)Nc2ccccc2N2CCOCC2)c1 was read as HIV RNase H inh-1 inactive.
`CCN(CC)CC(=O)Nc1cc(C)c2c(=O)oc3ccccc3c2n1` gave HIV RNase H inh-1 inactive.
Screening CCN(CC)C(=O)c1sc(NC(=O)c2ccoc2C)c(C(=O)OC)c1C returned HIV RNase H inh-1 inactive.
Screening Cc1ccc(C2N(c3cccc(Cl)c3)C(=O)C3CCCN32)o1 (centres undefined) returned HIV RNase H inh-1 inactive.
`CN=C(Nc1cc(C)nn1CCC#N)c1ccc(F)cc1` gave HIV RNase H inh-1 inactive.
Screening Cc1ccc(-n2c(N)c(C(=O)N3CCCCC3)sc2=S)cc1 returned HIV RNase H inh-1 95 and HIV RNase H inh-2 75.
CC(C)(C)c1ccc(O)c(N)c1 was read as HIV RNase H inh-1 86 and HIV RNase H inh-2 inconclusive.
`CC(Sc1nnnn1-c1ccccc1)C(=O)Nc1ccc(Cl)cn1` (centres undefined) gave HIV RNase H inh-1 inactive.
Cc1cccc(N2CC34C=CC(O3)C(C(=O)O)C4C2=O)c1 (centres undefined) was read as HIV RNase H inh-1 inactive.
Screening CCOC(=O)CCc1c(C)c(C#N)c2nc3ccccc3n2c1-n1ccnc1 returned HIV RNase H inh-1 inactive.
CC1CCN(C(=O)CSc2nnc(Cn3c(=O)sc4ccccc43)n2C)CC1 was read as HIV RNase H inh-1 inactive.
CSc1nnc2c3cc(C)ccc3n(Cc3ccccc3)c2n1 was read as HIV RNase H inh-1 50.2 and HIV RNase H inh-2 inactive.
Screening CNC(=O)c1c(C)nc(SCC(=O)NCc2ccc(OC)cc2)c(C#N)c1-c1ccco1 returned HIV RNase H inh-1 inactive.
For CC(C)Cn1c(SCC(=O)NC(=O)Nc2ccc3c(c2)OCCO3)nc2ccccc2c1=O the results were HIV RNase H inh-1 92 and HIV RNase H inh-2 54.
Screening Nc1nc(N)c2sc3nc4c(cc3c2n1)CCC4 returned HIV RNase H inh-1 inactive.
Cc1nnc(NC(=O)NC(C)N2C(=O)C3C4C=CC(C4)C3C2=O)s1 (centres undefined) was read as HIV RNase H inh-1 55 and HIV RNase H inh-2 inactive.
`Cc1ccc(-c2cc(C(=O)Nc3cc(C)ccc3C)[nH]n2)c(O)c1` gave HIV RNase H inh-1 inactive.
`Cn1c(=O)oc2cc(S(=O)(=O)Nc3cccc4c3CCCC4)ccc21` gave HIV RNase H inh-1 inactive.
Screening CCC1(CC)NC(=O)N(CC(=O)Nc2sc3c(c2C(N)=O)CCC3)C1=O returned HIV RNase H inh-1 inactive.
`O=C1NC(Cc2c[nH]c3ccccc23)C(=O)N1CCOc1ccccc1` (centres undefined) gave HIV RNase H inh-1 inactive.
For Cc1ccc(NS(=O)(=O)c2ccc(NC(=O)c3ccc(Br)o3)cc2)c(C)c1 the results were HIV RNase H inh-1 inactive.
O=C1CC(c2nc3ccccc3[nH]2)CN1c1cccc(C(F)(F)F)c1 (centres undefined) was read as HIV RNase H inh-1 inactive.
`CS(=O)(=O)N1CCC(C(=O)c2cccc(Cl)c2)CC1` gave HIV RNase H inh-1 inactive.
Screening c1ccc2nc3c(nc2c1)c1ccccc1n3CCN1CCOCC1 returned HIV RNase H inh-1 inactive.
Screening O=C(CCn1cccc1)NCCc1ccc(Cl)cc1 returned HIV RNase H inh-1 inactive.
Screening COc1ccc(Nc2nc3c(c(=O)n(C)c(=O)n3C)n2CCO)cc1 returned HIV RNase H inh-1 inactive.
N#CC1=C(N)N(c2ccc(Oc3ccccc3)cc2)C(=O)C1 was read as HIV RNase H inh-1 inactive.
Screening CCOC(=O)c1ccc(NC(=O)CC2SC(=NC)N(C)C2=O)cc1 (centres undefined) returned HIV RNase H inh-1 inactive.
For Fc1ccc(CSc2nc3ncccc3[nH]2)cc1 the results were HIV RNase H inh-1 61 and HIV RNase H inh-2 inactive.

Screening data: PubChem, University of Pittsburgh Molecular Library Screening Center
